Results published in PubChem BioAssay AID504725 (Broad Institute, 2011).
Results with a measured potency or affinity are listed apart. The source made the active and inactive calls. No rule for the calls is given here.

What follows are molecules tested against KSHV LANA C-terminal domain (residues 932-1162) binding to LBS DNA (UniProt O40947) (assay: inhibitors of C-LANA binding to LBS DNA, dose response, biochemical, fluorescence polarization, cherry-picked samples (AID 504725)). Conditions: MBP-C-LANA / FAM-LBS DNA fluorescence polarization, percent change from plate compound-well median; series mostly up to 35 µM.

outcome, inactive:
COc1cc2c(cc1OC)CN(C(=O)c1ccc(S(=O)(=O)N3CCCC3)cc1)CC2
C=CCN1C(=O)/C(=c2\sc3nc(=O)c(Cc4ccccc4Cl)nn3c2=O)c2ccccc21
Cc1c(N)cc(S(=O)(=O)O)cc1NC(=O)c1cccc([N+](=O)[O-])c1
O=C(Cn1c2ccccc2c2nc3n(c(=O)c21)CCS3)Nc1ccccc1C(F)(F)F
CCC(Sc1ncccc1C(=O)O)C(=O)N1CCCC1 (stereo not drawn)
COc1ccc(C(C)=O)cc1CN(C)C
COc1ccc(C2(CNC(=O)CCC(=O)O)CCCC2)cc1OC
COc1cc(OC)cc(-c2c(-c3ccsc3)c3cc(Br)ccc3n2C)c1
Nc1ccccc1C(=O)N1O[C@@H]2C=C[C@H]1CC2
CC1=[N+](C)N(c2ccccc2)C(=O)C1N=C/C=C/c1ccccc1 (stereo not drawn)
COc1ccc(N=Nc2nc3ccc(Br)cc3n2C)cc1
COc1cc(OC)cc(C(=O)NC2CC3CCC(C2)N3C)c1 (stereo not drawn)
Cc1nnc(NC(=O)CN2C(=O)NC3(CCCC3)C2=O)s1
Cc1cc(C)n(CC(=O)NNC(=O)CC(C)c2ccccc2)n1 (stereo not drawn)
CCN(CC(=O)Nc1c(F)cccc1F)C(=O)CCCc1cccs1
Cn1c(=O)c2c(nc(N/N=C/c3ccc(OC(=O)c4ccco4)cc3)n2Cc2ccc(F)cc2)n(C)c1=O
Oc1ccccc1C=Nc1ccccc1-c1nc2ccccc2[nH]1
COc1ccc(NC(=O)Cc2nnc(SCC(=O)Nc3nccs3)n2C)cc1
CC1CC(C)(C)NC(=S)N1CC(=O)N(C)Cc1ccccc1 (stereo not drawn)
N=C1/C(=C\c2ccc(Br)o2)C(=O)N=C2SC(CC(=O)N3CCOCC3)=NN12
COc1[nH]c(/N=C/c2ccccc2)c(C#N)c1C#N
NC(=S)N/N=C/c1ccc(-c2ccc([N+](=O)[O-])cc2)o1
NNC(=O)CC1=NNC(=O)C1
Cn1c(=O)oc2cc(S(=O)(=O)CCC(=O)N3CCN(c4ccccc4F)CC3)ccc21
Cc1[nH][nH]c(=O)c1C(c1ccc(-c2ccc(Cl)c(C(=O)O)c2)o1)c1c(C)[nH][nH]c1=O
C=C1c2cccc(O)c2C(O)=C2C(=O)[C@]3(O)C(O)=C(C(N)=O)C(=O)[C@@H](N(C)C)[C@@H]3[C@@H](O)[C@H]12
Nc1nnc(CC(=O)N/N=C/c2cc([N+](=O)[O-])cc(Br)c2O)s1
CC[C@H](C)[C@H](NC(N)=O)C(=O)Nc1ccc(NC(C)=O)cc1
C=CCNC(=S)N1CCN(S(=O)(=O)c2ccc(C)cc2)CC1
CSCCC(NC(=O)c1ccccc1Cl)C(=O)N1CCCC(C)C1 (stereo not drawn)
C/C(=N\Nc1nc2c(s1)CCCC2)c1ccc(Cl)cc1
CCC(=O)Nc1cccc(C(=O)/C=C/c2ccccc2)c1
CC(=O)O[C@@H]1[C@@H](OC(C)=O)[C@H](n2ccc3cc([N+](=O)[O-])ccc32)OC[C@@H]1OC(C)=O
CCNC(=O)COC(=O)c1cccc(Br)c1
O=c1cc(-c2ccc(O)c(O)c2)oc2cc(O[C@@H]3O[C@H](CO)[C@@H](O)[C@H](O)[C@H]3O)cc(O)c12
NC(=O)c1ccc(NC(=O)C2COc3ccccc3O2)cc1 (stereo not drawn)
O=C(NCC1CCCO1)c1cccc(S(=O)(=O)N(Cc2ccccc2)c2ccccc2)c1 (stereo not drawn)
CCOC(=O)c1ccc[n+](CC(=O)c2ccc(OC)cc2)c1
